{
  "source": "PubChem BioAssay AID1508600",
  "about": "(Functional Genomics Laboratory (NCATS/FGL), 2020)",
  "note": "The campaign covered roughly 53,000 sequences. About 3,700 (7%) were called active. The entries come from a sample that favours actives as a whole. Values without a mark were called inactive.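 Rule for the calls: active = gene knockdowns whose robust z-score for IL-1 alpha signal is at least 2 or at most -2, so actives lie on both sides; inactive = the rest.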",
  "data": [
    {"assay": "Components of the Cytosolic LPS Sensing Pathway: Gene Identification via Genome-wide siRNA Screen;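 note: robust z of the log signal after scaling to non-targeting control siRNA wells of the plate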", "details": "RAW264.7 macrophages, IL-1a HTRF, actives lie on both sides, screened at 100 nM (by protocol), cells primed 5 h with Pam3CSK4 first", "how_it_was_run": "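Read-out: IL-1a HTRF on supernatant, divided by plate negative-control median ×100, log-transformed and converted to robust z-score. Cells were RAW264.7 given 100 nM siRNA, Pam3CSK4-primed 5 hours, then LipidA-transfected 24 hour.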", "values": [
      {"sequence": "GGCAUCUUUUGAAACAAUATT against Ubxn8", "z-score": -1.04},
      {"sequence": "GGAAAUAGUUGGUUUUGAATT against Slfn1", "z-score": -1.95},
      {"sequence": "GGAUCUCUUUGUUAAUGGUTT against Mall", "z-score": 0.715},
      {"sequence": "GGCAUGGAAUCUGUUGUACTT against Olfr603", "z-score": "2.45 (active)"},
      {"sequence": "GGGUAUAGAAUGAUUAUGGTT against Ly6g2", "z-score": "-2.39 (active)"},
      {"sequence": "GGUCAUCCGAGAUUUCACCTT against Elavl3", "z-score": -0.944},
      {"sequence": "GGACUUAAGUACAAAGAUCTT against Sap18", "z-score": 1.46},
      {"sequence": "CCACGACACGCAAGAUGAGTT against Fzd8", "z-score": -0.756},
      {"sequence": "GGUCAGAGUGCCUCUUGAATT against Slc7a5", "z-score": -0.8},
      {"sequence": "ACAUUUAUCACGACCCUUCTT against Olfr777", "z-score": 1.3},
      {"sequence": "GGAAAUGUCUUAUGAUAACTT against Col5a1", "z-score": 0.194},
      {"sequence": "GGAUCUGGUUGGCAAGCAUTT against Krt33a", "z-score": "2.87 (active)"},
      {"sequence": "GGCUUCAUGCCUUAUCCACTT against Fam166a", "z-score": -0.314},
      {"sequence": "GGCCAAGCUAUAAGAAAUGTT against Cntnap2", "z-score": 0.201},
      {"sequence": "GGUGUUUUUGUCCAGGUCATT against Kcnk3", "z-score": -0.618},
      {"sequence": "GGGAGACUUGUCAUGCACATT against Slc45a2", "z-score": 0.728},
      {"sequence": "GGGAAAAAGGAGAACUUCUTT against Cfap161", "z-score": -1.12},
      {"sequence": "GCUUGAAUUUCUGUGGAGGTT against Olfr1320", "z-score": "-2.44 (active)"},
      {"sequence": "GCUUUAUGGGAGACAAAGGTT against 1700022I11Rik", "z-score": "2.53 (active)"},
      {"sequence": "GGCUAUGGAAACCACCACATT against Nrg3", "z-score": -1.21},
      {"sequence": "CCGUAUUGUCACUUGUGGGTT against Arpc1a", "z-score": 0.479},
      {"sequence": "GGAUGGACUAAAUGAUGAUTT against Ythdf2", "z-score": -0.00923},
      {"sequence": "GGUAUUAGUAUGUAUCUUCTT against Olfr135", "z-score": 0.305},
      {"sequence": "CCUUGGCAGGUAUAGUGUUTT against Klk9", "z-score": -1.09},
      {"sequence": "GGACAAGAAGGCAAAUUAGTT against Arhgap9", "z-score": 0.366},
      {"sequence": "GCCAGUGUUAUCCAGGACUTT against Cggbp1", "z-score": 1.35},
      {"sequence": "CCUCGAGUGGUUGGAUAAGTT against Vps25", "z-score": "-2 (active)"},
      {"sequence": "GGUCAGUGGAGCUCUCUAUTT against Fam234a", "z-score": 1.43},
      {"sequence": "GGAAGUCGAGUUGAAAUCGTT against Rida", "z-score": 0.755}
    ]}
  ]
}
